# Assay outcomes as filed in PubChem.
# ALOX12 inh: ALOX12 (human) lipoxygenase inhibition; P18054; purified 12hLO, xylenol orange hydroperoxide absorbance; Potency, µM (top dose mostly 108 µM), without a hit: top-dose activity change, negative = inhibition, actives largely listed as inhibitors; 580,000 compounds, 1.1% hits; AID 1671190
#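 Purified human 12hLO (150 nM final) in 25 mM Hepes, 0.01% Triton X-100, pH 7.0 was preincubated 15 min at room temperature with compound. Then 40 uM arachidonic acid was added, 30 min. Hydroperoxide was read by Fe-XO absorbance ratio 573/405 nm.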
# PLK1 PBD inh: blocks phosphopeptide binding to human PLK1 polo-box domain; Plk1 PBD binding of FITC phosphopeptide, fluorescence polarization; P53350; Potency, µM, without a hit: max response, negative = inhibition, actives largely listed as inhibitors; 360,000 compounds, 2.8% hits; note: series mostly up to about 57 µM; nearly all actives have a fitted effect of over 65% in size
# Target sequence (P53350 whole entry, looked up, the tested form may be a part): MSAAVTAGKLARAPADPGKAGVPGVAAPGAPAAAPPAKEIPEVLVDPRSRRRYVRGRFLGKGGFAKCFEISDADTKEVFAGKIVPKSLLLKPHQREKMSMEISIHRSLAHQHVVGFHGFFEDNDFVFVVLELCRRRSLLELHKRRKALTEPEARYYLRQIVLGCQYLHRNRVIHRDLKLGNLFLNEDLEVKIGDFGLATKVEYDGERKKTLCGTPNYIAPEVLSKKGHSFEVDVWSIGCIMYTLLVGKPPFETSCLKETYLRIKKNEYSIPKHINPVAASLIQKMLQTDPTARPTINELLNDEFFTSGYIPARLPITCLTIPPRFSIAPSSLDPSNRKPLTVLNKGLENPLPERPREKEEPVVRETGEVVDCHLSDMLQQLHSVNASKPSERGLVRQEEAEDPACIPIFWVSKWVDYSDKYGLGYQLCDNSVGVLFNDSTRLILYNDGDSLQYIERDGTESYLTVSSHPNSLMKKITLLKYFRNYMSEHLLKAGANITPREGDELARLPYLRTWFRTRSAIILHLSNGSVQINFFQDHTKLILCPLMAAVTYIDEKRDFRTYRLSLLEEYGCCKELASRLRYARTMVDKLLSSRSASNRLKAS
# VDR inh: vitamin D3 receptor (human) inhibition; P11473; VDR-SRC2-3 peptide fluorescence polarization, 2 h; Potency, µM, without a hit: max response, negative = inhibition, most hits filed as inhibitors; 400,000 compounds, 0.93% hits
#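 After 23 nl compound addition and a short centrifugation, plates sat for 2 hours at ambient temperature; polarization of fluorescence then indicated loss of VDR binding to peptide SRC2-3.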
# KAT2A inh: blocks human GCN5L2 histone acetyltransferase | Q92830 | GCN5L2 HAT assay, ThioGlo1 CoA-SH fluorescence | 390,000 compounds, 0.21% hits | Potency, µM (highest dose often 58.9 µM), for the others: at the top dose activity change, negative = inhibition, actives largely listed as inhibitors
#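 Free CoA generated was detected with ThioGlo1 (50uM) fluorescence at Ex340nm/Em540nm, read immediately and after 20 min at room temperature. Enzyme, 20 nM in HEPES pH 7.5 buffer, saw compounds 15 min before adding 75uM H3(1-25) peptide and 70uM acetyl-CoA.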
# TbPYK confirm: Trypanosoma brucei pyruvate kinase inhibition, cherry-pick confirmation | recombinant TbPYK, Kinase-Glo ATP luminescence | Potency, µM (doses to about 76.9 µM), for the others: top-dose activity change, negative = inhibition, hits mostly inhibitors | shares compounds with PLK1 PBD inh | AID 720569 | 890 compounds, 67% hits; note: nearly all actives have a fitted effect of over 70% in size
# TbPYK orthogonal: inhibits T. brucei pyruvate kinase in orthogonal ADP-Glo assay. Potency, µM (titrated, usually from 76.9 µM), for inactives: at the highest dose activity change, negative = inhibition, actives largely listed as inhibitors. 890 compounds, 62% hits. shares compounds with PLK1 PBD inh. recombinant TbPYK, ADP-Glo luminescence, 60 min. AID 720584; note: nearly all actives have a fitted effect of over 75% in size
# * marks the source's active call; other numbers are inactive results; ? = inconclusive; . = no result given; ! = not confirmed by another sample; [ ] = dose if it differs, or a comment. Only some compounds are listed: those with a hit (about 3% of all), similar ones and a draw of the others. Calls come from the whole dose curve; as a rule, active = well fitted curve in the direction sought with a large enough effect; inconclusive = small, poorly fitted or top-dose-only effect, or another doubt; inactive = no such curve, though single readings can be large; an effect the other way counts as inactive or inconclusive. % is set by controls: 0 for no effect and ±100 for the full control effect; potency is the fitted concentration of half-maximal effect.
SMILES,ALOX12 inh,PLK1 PBD inh,VDR inh,KAT2A inh,TbPYK confirm,TbPYK orthogonal
CCCCNC(=O)C1CCN(Cc2nc(-c3ccc(OC)c(OC)c3)oc2C)CC1,?,.,-12%,-6%,.,.
Cc1ccnc(Nc2nc(-c3ccc(O)c(O)c3)cs2)c1,0%,-10%,-4%,-1%,.,.
O=C(CCCc1c[nH]c2ccccc12)N1CCCCC1,4%,.,.,.,.,.
Cc1nc2cc(NC(=O)c3ccc(C(C)(C)C)cc3)ccc2o1,48%,.,.,.,.,.
Cc1ccc(S(=O)c2ccc([N+](=O)[O-])c3nonc23)cc1 (stereo not given),2µM*,1.5µM*,.,.,-96%,11µM*
Cc1c(C)[n+](=O)c2c(n1[O-])C(Br)CCC2Br (stereo not given),?,-11%,6%,-1%,.,.
O[C@H]1CC[C@@H](Cc2cc(COc3ccccc3)on2)O[C@@H]1CNCc1cccnc1,0%[176 µM],.,.,.,.,.
CN(Cc1ccccc1)S(=O)(=O)c1cc2c(cc1Cl)Oc1ccccc1NC2=O,-16%,.,.,.,.,.
CC(=O)c1ccc(S(=O)(=O)N2CCN(C(C)=O)CC2)cc1,22%,-8%,-9%,-7%,.,.
CCCc1c(C)c2ccc(OCC(=O)OCC)cc2oc1=O,29%,.,.,.,.,.
COCC(=O)N1CCN(C(=O)Cc2ccc(N3CCCC3=O)cc2)CC1,14%,.,.,.,.,.
CC(=O)NC(=S)NNC(=O)CCc1ccccc1,-20%,?,-6%,0%,.,.
CCOCCCNC1=C(Cl)C(=O)c2ccccc2C1=O,0%,21µM*,?,-22%,?,?
Cc1nc(NC(=O)c2ccco2)sc1C(=O)O,-3%,-5%,0%,-8%,20µM*,-10%
O=C(NCc1n[nH]c(=O)c2ccccc12)c1ccc(Cl)cc1Cl,-18%,.,.,.,.,.
Cc1nc(Nc2nc3ccccc3o2)nc(C)c1C,-1%,30µM*,?,-5%,-16%,1%
Cc1nonc1C(=O)N/N=C/c1ccc(O)cc1O,2%,-6%,9%,1%,28µM*,-1%
CCCCCCCNC(=O)C1(CC2CC(c3cccc(Br)c3)=NO2)CCN(C(=O)C2(C)CC2)CC1 (stereo not given),-4%,0%,-19%,-13%,.,.
CC(C)=NNC(=O)C(C)Sc1ccccc1 (stereo not given),0%,.,.,.,.,.
COc1ccc2c(c1)CC/C(=C/c1ccncc1)C2=O,.,-14%,?,-2%,.,.
CC(=O)/C(=N\Nc1ccc(Cl)cc1Cl)Sc1nnc(-c2ccccc2)n1-c1ccccc1,?,-9%,-12%,33%,?,14µM*
O=C(NC1CC(c2cc(NCCO)ncn2)C1)c1cc2ccccc2[nH]1 (stereo not given),19%,.,.,.,.,.
COc1ccc(S(=O)(=O)N2CCCC(C(=O)Nc3cccnc3)C2)cc1Cl (stereo not given),?,2.7µM*,-17%,-1%,-4%,-11%
CSC1=N/C(=C\c2ccccc2F)C(=O)S1,0%,-7%,-9%,-5%,.,.
Clc1ccccc1OCCCCn1ccnc1,17%,-5%,-11%,-1%,.,.
SMILES,ALOX12 inh,PLK1 PBD inh,VDR inh,KAT2A inh,TbPYK confirm,TbPYK orthogonal
CC1NC(=O)c2ccccc2-n2c1nc1cc(F)ccc1c2=O (stereo not given),-3%,.,.,3%,.,.
COc1ccc(CN(C)C(=O)c2ccc3oc(C)cc3c2)c2cccnc12,68%,.,.,.,.,.
COc1ccc(-c2nnc(SCc3csc(Nc4ccc(C)cc4)n3)o2)c(OC)c1,-27%,.,.,.,.,.
CCOC(=O)CC1=C(C(=O)OCC)C(c2cccs2)C(C#N)=C(N)O1 (stereo not given),3%,-8%,-6%,.,.,.
COc1ccc(C2(C)N(O)C(C)C(c3cccs3)=[N+]2[O-])cc1 (stereo not given),-5%,.,.,.,.,.
Cc1ccc2nc(-c3ccncc3)cc(C(=O)NCc3cccnc3)c2c1,6%,.,.,.,.,.
O=C(O)CCCn1c(=S)[nH]c2c(sc3ccc([N+](=O)[O-])cc32)c1=O,18µM*,-15%,15%,-3%,7.9µM*,4.5µM*
CCOC(=O)CSc1nnc(Cc2ccc(OC)cc2)n1-c1ccccc1,0%,-2%,3%,-6%,3.2µM*,5µM*
CC(=O)NC(=S)Nc1ccc(NC(=O)c2cccc(Cl)c2)cc1,41%,.,.,.,.,.
COc1cc2ccc(=O)oc2c(O)c1O,50%,-4%,-19%,.,28µM*,35µM*
CCN1/C(=C/C(C)=C/c2sc3ccccc3[n+]2CC)Sc2ccccc21,35µM*!,14%,-27%,-6%,?,-10%
CCOc1ccc(NC(=O)CSc2nc3ccccc3c(=O)n2CCn2cc(Cl)cn2)cc1,-11%,.,.,.,.,.
COc1cccc(-c2cc(C(F)(F)F)n3ncc(C(=O)NCC4CCCO4)c3n2)c1 (stereo not given),3%,-4%,-11%,-11%,.,.
CC(C)(C)C(=O)Nc1ccc(Sc2ccc([N+](=O)[O-])cc2)cc1,-14%,-10%,2%,-10%,.,.
Cc1cc(C)c2c(c1)-c1c(ssc1=S)C(C)(C)N2C(=O)CSc1nncn1C,?,-12%,?,-6%,14µM*,16µM*
O=c1c2ccccc2cnn1CN1CCN(S(=O)(=O)c2ccc(Cl)cc2)CC1,-10%,.,.,.,.,.
Oc1[nH]c2ccc(Br)cc2c1N=NC(=S)N1CCOCC1,40µM*,-18%,-8%,-10%,0.32µM*,0.45µM*
CC1=NN(c2ccccc2)C(=O)/C1=C/C=C/c1ccc(N(C)C)cc1,-1%,0%,79µM*,-2%,25µM*,11%
O=c1[nH]c2ccc(Cl)cc2c(-c2ccccc2)c1SC(=S)N1CCOCC1,0%,27µM*,89µM*,-1%,4.5µM*,5.6µM*
COc1ccc(C2=CC(=O)C[C@H](c3ccc(OC)c(OC)c3)C2)cn1,9%,0%,-4%,-3%,9%,-1%
O=S(=O)(/N=S1\CC=CCN1S(=O)(=O)c1ccccc1)c1ccccc1 (stereo not given),?,3.4µM*,.,.,0.5µM*,1.4µM*
COCC(C)n1c(COc2ccccc2F)nnc1SCC(=O)Nc1oc(C)c2c(C)n[nH]c(=O)c12 (stereo not given),?,-20%,-4%,1%,20µM*,18µM*
COc1cc(N2C(=O)C=CC2=O)ccc1N1C(=O)C=CC1=O,-23%,2.4µM*,?,.,1.1µM*,1.8µM*
O=C(CSc1ccc2ccccc2c1)NCCc1ccc(O)c(O)c1,?,-13%,-7%,-4%,7.1µM*,16µM*
CC(=O)c1cccc(OCc2cc(C(=O)N(C)Cc3ccc(C)o3)no2)c1,?,-30%,?,-13%,14µM*,35µM*
